# Values without a mark were called inactive. This is one part of the list. Active and inactive are the calls of the source. Cut-off read from the data, not from the text of the source, unless noted: active = inhibition above about 22%; inactive = the rest.
# Key:
# [1] = biological target: Insulin-degrading enzyme (Homo sapiens) (UniProt P14735); assay: human IDE inhibitors in live cells, confirmation, fluorescence polarization, HEK cells, FAbetaB substrate (AID 435028;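 active = mean inhibition across triplicate wells above the cutoff set by the earlier primary insulin-degrading enzyme screen, cut at about 16% in these data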;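 note: 0% = DMSO wells and 100% = 60 µM reference IDE inhibitor Ii1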); settings: FAbetaB cleavage, at 5.59 µM, hits give high values
# [2] = cytotoxicity in HEK cells, cytotoxicity control for IDE inhibitor project, cell-based, luminescence (AID 449730); settings: HEK293 cytotoxicity, ATP luminescence; at 5.59 µM; hits give high values;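 note: 0% = vehicle wells and 100% = reference cytotoxic drug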
# [3] = biological target: Oxytocin receptor (Homo sapiens) (UniProt P30559); assay: human OXTR agonists, confirmation, fluorescence, CHO-OTR cells, triplicate (AID 434963;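 active = mean activation above about 20% derived from the earlier single-dose screen, limit read from the data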;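 note: peak over minimum fluorescence ratio per well during a 100 second FLIPR read; 0% = DMSO alone and 100% = oxytocin high control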); settings: Fluo-8 calcium fluorescence, agonist, at 3 µM, hits give high values
# [4] = biological target: Vasopressin V1a receptor (Homo sapiens) (UniProt P37288); assay: V1a receptor agonists, calcium signal, counter-screen for OXTR agonist project, triplicate, fluorescence, CHO-V1R cells (AID 434991;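 active = mean activation over triplicate exceeds the hit threshold set in the earlier primary screen, cut at about 20% in these data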;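 note: peak over basal fluorescence ratio within a 100 second read; 0% = DMSO alone and 100% = 3 nM vasopressin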); settings: Fluo-8 calcium fluorescence, at 3 µM, hits give high values
# [5] = biological target: Nuclear receptor coactivator 1 (Homo sapiens) (UniProt Q15788); assay: SRC1 coactivator transcriptional activity inhibitors, confirmation, cell-based, luminescence, quadruplicate (AID 588820;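 active = mean inhibition above 46.68%, the untreated control wells mean plus 3 SD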;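 note: 0% = DMSO wells and 100% = gossypol 36 µM treated wells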); settings: HEK293 GAL4-SRC1 luciferase reporter, at 3.6 µM, hits give high values
# [6] = VP16 transactivation inhibitors, counter-screen for SRC1 inhibitor project, cell-based, luminescence, high throughput (AID 588824; in the data active = inhibition above about 25%); settings: cell-based VP16 transactivation luciferase luminescence; at 3.6 µM; hits give high values
# [7] = tested on: transactivating tegument protein VP16 (Human herpesvirus 1); assay: VP16 transactivation reporter inhibitors, counter-screen for SRC2 inhibitor project, cell-based, luminescence, single concentration (AID 652007; in the data active = inhibition above about 36%); settings: cell-based VP16 transactivation luciferase reporter, at 8.9 µM, hits give high values
# [8] = biological target: Nuclear receptor coactivator 2 (Homo sapiens) (UniProt Q15596); assay: SRC2 coactivator transcriptional activity inhibitors, confirmation, cell-based, luminescence, HEK293, triplicate (AID 652008;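 active = mean inhibition above 46.5%, the solvent-only control mean plus 3 SD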;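 note: 0% = DMSO-treated cells and 100% = Gossypol at 36 µM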); settings: HEK293 GAL4-SRC2 luciferase reporter, at 8.9 µM, hits give high values
# [9] = biological target: (Lyso)-N-acylphosphatidylethanolamine lipase (Mus musculus) (UniProt Q8VD66); assay: ABHD4 inhibitors, retest, confirmation, biochemical, fluorescence polarization, mouse (AID 720658;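 active = mean inhibition across replicates above the hit cutoff set in the primary screen, cut at about 30% in these data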;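 note: 0% = wild-type ABHD4 with DMSO and 100% = catalytically dead S159A mutant with DMSO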); settings: purified mABHD4, FP-Rh probe fluorescence polarization; at 8.92 µM; hits give high values
# [10] = biological target: Photoreceptor-specific nuclear receptor (Homo sapiens) (UniProt Q9Y5X4); assay: NR2E3 agonist confirmation in cells, cell-based, luminescence, CHO-S two-hybrid (AID 624378;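 active = average inhibition above a cutoff equal to the mean inhibition of all tested compounds plus one SD, cut at about 70% in these data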;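 note: 0% = DMSO in NR2E3 cells and 100% = DMSO in cells lacking NR2E3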); settings: CHO-S mammalian two-hybrid NR2E3-NCOR, luciferase luminescence; at 3.98 µM; hits give high values
# [11] = GAL4-VP16 reporter modulators, confirmation, counter-screen for NR2E3 agonist project, cell-based, luminescence, CHO-S, high throughput (AID 624379;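 active = mean inhibition above a cutoff equal to the average over all tested compounds plus one standard deviation, cut at about 70% in these data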;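 note: luciferase from a UAS reporter driven by GAL4-VP16 transactivation; 0% = DMSO with VP16-transfected cells and 100% = DMSO with cells lacking VP16; higher means less reporter light so more repression of VP16 activity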); settings: CHO-S GAL4-VP16 luciferase reporter, at 3.98 µM, hits give high values
# Chain of Vasopressin V1a receptor (Homo sapiens) (P37288 whole entry, looked up): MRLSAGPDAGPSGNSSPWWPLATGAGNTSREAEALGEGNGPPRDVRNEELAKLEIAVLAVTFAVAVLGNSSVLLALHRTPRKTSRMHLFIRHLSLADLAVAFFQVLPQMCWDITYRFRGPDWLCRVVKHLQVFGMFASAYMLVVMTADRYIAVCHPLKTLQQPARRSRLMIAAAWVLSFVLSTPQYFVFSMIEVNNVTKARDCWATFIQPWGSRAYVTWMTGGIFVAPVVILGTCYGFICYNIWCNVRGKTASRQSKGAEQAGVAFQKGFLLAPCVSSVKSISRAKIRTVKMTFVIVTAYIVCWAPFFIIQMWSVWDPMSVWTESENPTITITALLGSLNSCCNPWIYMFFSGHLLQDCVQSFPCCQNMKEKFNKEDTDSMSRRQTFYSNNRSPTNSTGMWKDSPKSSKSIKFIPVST
# Chain of Insulin-degrading enzyme (Homo sapiens) (P14735 whole entry, looked up): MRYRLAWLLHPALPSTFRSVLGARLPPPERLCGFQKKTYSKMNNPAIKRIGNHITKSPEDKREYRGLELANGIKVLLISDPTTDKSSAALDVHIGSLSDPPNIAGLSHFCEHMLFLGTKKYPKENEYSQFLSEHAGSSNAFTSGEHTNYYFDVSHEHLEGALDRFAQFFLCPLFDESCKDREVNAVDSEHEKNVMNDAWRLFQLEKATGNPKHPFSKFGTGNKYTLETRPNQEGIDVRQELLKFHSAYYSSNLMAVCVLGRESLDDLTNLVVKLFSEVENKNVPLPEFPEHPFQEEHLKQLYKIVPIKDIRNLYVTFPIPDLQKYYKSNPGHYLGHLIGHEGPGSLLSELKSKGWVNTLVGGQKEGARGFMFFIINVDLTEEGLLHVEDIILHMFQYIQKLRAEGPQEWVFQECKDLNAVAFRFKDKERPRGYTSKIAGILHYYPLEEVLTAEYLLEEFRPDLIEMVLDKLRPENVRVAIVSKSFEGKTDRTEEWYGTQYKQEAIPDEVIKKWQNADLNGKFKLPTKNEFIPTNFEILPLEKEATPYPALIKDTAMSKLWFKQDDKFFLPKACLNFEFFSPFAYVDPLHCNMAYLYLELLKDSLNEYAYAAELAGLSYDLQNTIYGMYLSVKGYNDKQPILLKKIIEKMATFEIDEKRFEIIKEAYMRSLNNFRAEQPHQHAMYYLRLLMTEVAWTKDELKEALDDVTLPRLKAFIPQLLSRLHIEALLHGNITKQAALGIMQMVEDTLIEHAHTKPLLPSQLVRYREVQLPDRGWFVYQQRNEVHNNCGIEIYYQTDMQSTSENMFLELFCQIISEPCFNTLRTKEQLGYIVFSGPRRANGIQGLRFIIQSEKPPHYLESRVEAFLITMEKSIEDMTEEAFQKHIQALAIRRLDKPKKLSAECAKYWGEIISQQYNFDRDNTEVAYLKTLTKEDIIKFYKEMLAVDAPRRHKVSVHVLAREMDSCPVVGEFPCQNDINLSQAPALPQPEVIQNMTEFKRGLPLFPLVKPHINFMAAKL
# Chain of Oxytocin receptor (Homo sapiens) (P30559 whole entry, looked up): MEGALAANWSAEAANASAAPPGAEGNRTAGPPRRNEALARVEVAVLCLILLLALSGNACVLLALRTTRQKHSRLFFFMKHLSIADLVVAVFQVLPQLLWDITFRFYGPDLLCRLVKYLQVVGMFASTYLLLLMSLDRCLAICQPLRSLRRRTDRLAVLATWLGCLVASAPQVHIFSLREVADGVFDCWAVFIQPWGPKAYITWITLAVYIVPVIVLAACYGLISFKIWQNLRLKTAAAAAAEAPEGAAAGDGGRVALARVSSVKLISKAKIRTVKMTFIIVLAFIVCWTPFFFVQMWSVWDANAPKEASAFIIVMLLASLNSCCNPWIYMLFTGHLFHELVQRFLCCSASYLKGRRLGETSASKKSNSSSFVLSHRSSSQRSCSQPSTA
# Chain of Photoreceptor-specific nuclear receptor (Homo sapiens) (Q9Y5X4 whole entry, looked up, the tested form may be a part): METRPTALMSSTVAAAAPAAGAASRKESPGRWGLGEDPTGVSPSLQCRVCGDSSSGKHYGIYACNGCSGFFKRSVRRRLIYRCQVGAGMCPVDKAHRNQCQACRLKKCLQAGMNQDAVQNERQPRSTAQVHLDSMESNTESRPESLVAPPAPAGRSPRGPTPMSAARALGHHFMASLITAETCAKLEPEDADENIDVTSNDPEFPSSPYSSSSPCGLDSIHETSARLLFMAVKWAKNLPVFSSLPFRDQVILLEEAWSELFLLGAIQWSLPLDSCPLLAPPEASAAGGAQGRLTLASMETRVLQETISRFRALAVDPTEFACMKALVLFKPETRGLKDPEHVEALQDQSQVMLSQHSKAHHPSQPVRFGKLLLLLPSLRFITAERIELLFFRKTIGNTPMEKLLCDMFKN
# Chain of (Lyso)-N-acylphosphatidylethanolamine lipase (Mus musculus) (Q8VD66 whole entry, looked up): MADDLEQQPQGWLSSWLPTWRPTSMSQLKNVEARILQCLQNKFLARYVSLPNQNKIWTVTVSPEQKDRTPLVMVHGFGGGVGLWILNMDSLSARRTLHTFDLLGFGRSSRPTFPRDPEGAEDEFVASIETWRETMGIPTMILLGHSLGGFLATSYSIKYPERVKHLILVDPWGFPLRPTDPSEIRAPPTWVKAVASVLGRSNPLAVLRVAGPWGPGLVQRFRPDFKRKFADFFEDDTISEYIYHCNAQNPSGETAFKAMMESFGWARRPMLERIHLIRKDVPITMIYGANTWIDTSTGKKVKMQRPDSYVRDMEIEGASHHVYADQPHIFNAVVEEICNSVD
# Chain of Nuclear receptor coactivator 1 (Homo sapiens) (Q15788 whole entry, looked up, the tested form may be a part): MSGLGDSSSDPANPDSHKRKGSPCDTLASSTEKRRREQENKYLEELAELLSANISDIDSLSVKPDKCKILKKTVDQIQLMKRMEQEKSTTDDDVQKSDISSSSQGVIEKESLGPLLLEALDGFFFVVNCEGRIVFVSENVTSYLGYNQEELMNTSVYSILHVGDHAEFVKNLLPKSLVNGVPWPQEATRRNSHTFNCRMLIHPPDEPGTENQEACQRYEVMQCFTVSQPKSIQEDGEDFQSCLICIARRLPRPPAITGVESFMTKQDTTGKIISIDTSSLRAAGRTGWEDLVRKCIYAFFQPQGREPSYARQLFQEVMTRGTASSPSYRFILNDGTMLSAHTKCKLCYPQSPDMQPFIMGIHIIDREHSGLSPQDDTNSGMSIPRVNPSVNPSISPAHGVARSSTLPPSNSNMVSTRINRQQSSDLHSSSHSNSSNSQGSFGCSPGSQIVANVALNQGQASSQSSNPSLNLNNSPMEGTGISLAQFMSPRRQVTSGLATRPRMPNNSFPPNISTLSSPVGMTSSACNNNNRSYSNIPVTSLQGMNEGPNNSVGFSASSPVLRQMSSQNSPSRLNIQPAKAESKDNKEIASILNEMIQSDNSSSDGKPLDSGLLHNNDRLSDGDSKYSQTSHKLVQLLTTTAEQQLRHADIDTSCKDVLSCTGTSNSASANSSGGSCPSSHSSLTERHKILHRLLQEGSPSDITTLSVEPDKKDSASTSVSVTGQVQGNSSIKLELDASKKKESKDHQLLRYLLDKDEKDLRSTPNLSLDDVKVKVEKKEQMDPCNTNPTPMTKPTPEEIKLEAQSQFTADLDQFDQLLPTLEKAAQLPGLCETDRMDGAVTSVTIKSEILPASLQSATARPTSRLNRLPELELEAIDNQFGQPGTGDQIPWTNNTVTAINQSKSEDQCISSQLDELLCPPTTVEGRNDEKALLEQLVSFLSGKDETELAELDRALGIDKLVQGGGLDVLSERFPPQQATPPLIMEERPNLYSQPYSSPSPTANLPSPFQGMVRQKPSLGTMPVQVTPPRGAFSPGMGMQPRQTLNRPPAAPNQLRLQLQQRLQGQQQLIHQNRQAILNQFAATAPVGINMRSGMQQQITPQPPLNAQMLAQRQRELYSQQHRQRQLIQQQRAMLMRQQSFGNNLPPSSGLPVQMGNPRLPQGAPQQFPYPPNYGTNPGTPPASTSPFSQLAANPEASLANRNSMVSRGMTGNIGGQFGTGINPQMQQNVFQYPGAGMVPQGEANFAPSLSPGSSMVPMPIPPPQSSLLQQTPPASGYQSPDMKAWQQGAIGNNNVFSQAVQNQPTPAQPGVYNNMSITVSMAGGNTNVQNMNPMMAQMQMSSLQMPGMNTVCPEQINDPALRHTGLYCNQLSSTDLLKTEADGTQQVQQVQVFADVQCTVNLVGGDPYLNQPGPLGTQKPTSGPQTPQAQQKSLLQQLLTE
compound,measurement,setting,value
NC(=O)c1c(Nc2nc3c(F)cccc3s2)sc2c1CCCC2,inhibition,[1],12.7%
same,inhibition,[2],5.16%
CCC(=C/c1sc2ccc3ccccc3c2[n+]1C)/C=C1\Sc2ccc3ccccc3c2N1C,inhibition,[1],13.4%
same,inhibition,[2],110% (active)
O=C(CCc1ccc(S(=O)(=O)N2CCOCC2)cc1)Nc1ccc2ccccc2c1,inhibition,[1],8.6%
same,inhibition,[2],13.4%
Cc1cc(Cl)ccc1OCCCC(=O)NCc1ccncc1,inhibition,[1],7.81%
same,inhibition,[2],14.7%
Cc1nn(C)cc1C(=O)c1ccccc1,inhibition,[1],3.52%
same,inhibition,[2],5.03%
Cc1cc(S(=O)(=O)c2cc3ccc(O)c(C)c3oc2=O)ccc1F,activation,[3],16%
same,activation,[4],13.1%
same,inhibition,[5],-24%
same,inhibition,[6],-0.08%
Cc1cccc(N2CCN(C(=O)c3cccc(N4C(=O)C5C6C=CC(C6)C5C4=O)c3)CC2)c1C (configuration not stated),inhibition,[1],31.1% (active)
same,inhibition,[2],17.6%
CCOC(=O)CC1C(=O)NCCN1c1nc2c(C)cccn2c(=O)c1/C=C1\SC(=S)N(C(C)CC)C1=O (configuration not stated),inhibition,[1],27.1% (active)
same,inhibition,[2],41.5% (active)
Cc1ccc2c(c1)c1ncnc(N3CCc4ccccc4C3)c1n2C,inhibition,[1],14%
same,inhibition,[2],7.19%
COc1cc(/C=C2/SC(=S)N(Cc3ccccc3)C2=O)cc(OC)c1O,activation,[3],29.3% (active)
same,activation,[4],38.2% (active)
same,inhibition,[1],142% (active)
same,inhibition,[2],19.6%
Cc1c(C(=O)Nc2cccc(-c3nnc4n3CCCCC4)c2)oc2ccccc12,inhibition,[1],5.89%
same,inhibition,[2],21.4%
CCc1ccc(-c2nn(-c3ccccc3)cc2CSC(=N)N)cc1,activation,[3],11%
same,activation,[4],7.29%
same,inhibition,[7],-13.8%
same,inhibition,[8],-7.64%
same,inhibition,[9],43.6% (active)
CCCc1nc(SCC(=O)Nc2ccc(S(=O)(=O)N(C)C)cc2)c2ccccc2n1,inhibition,[1],6.74%
same,inhibition,[2],21.9%
CN(C)S(=O)(=O)c1ccc(Oc2ccc(S(=O)(=O)N(C)C)cc2)cc1,activation,[3],11.7%
same,activation,[4],11.1%
same,inhibition,[10],71.8% (active)
same,inhibition,[11],31.9%
